# Pol kappa inh: DNA polymerase kappa (human) inhibition; purified Pol kappa, fluorescent DNA synthesis assay, 10 min; Q9UBT6; Potency, µM (doses to about 107 µM), for the others: top-dose activity, negative = inhibition, actives largely listed as inhibitors; hit rate 0.53% among 400,000; also: potency is read from the fitted curve at half-maximal effect; % is scaled to controls: 0 for no effect and ±100 for the full control effect
#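 Readout: fluorescence, taken kinetically at 0 and 10 min. Conditions: 10 nM Pol kappa, 15 min RT compound preincubation, 50 nM substrate final. Controls: enzyme-free buffer wells.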
# Pol iota inh: DNA polymerase iota (human) inhibition | Pol iota fluorescent replication assay, 10 min | AID 588590 | Q9UNA4 | hit rate 1% among 390,000 | Potency, µM (series often up to 115 µM), for the others: top-dose activity, negative = inhibition, usual class: inhibitors; also: potency is read from the fitted curve at half-maximal effect
# Target sequence (Q9UNA4 whole entry, looked up): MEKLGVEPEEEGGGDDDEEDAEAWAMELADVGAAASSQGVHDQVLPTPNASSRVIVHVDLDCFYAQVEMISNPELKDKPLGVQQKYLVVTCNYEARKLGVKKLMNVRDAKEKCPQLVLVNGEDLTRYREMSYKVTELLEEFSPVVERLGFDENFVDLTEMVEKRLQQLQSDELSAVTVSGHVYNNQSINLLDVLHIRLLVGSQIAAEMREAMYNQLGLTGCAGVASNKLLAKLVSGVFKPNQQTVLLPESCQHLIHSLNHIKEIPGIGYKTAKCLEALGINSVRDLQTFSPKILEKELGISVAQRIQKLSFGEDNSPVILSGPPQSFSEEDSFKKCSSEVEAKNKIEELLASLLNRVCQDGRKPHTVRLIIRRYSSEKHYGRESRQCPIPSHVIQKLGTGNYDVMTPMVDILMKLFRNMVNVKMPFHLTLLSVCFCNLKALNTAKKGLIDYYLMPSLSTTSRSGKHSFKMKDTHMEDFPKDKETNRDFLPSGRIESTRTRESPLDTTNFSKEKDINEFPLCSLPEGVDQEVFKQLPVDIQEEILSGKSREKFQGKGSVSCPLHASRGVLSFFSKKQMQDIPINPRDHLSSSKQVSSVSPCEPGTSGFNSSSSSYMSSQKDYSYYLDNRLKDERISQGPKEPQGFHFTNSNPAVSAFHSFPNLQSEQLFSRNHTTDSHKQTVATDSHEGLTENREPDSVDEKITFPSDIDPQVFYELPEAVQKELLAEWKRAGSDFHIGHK
#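 Fluorescent replication assay read twice, at 0 min and 10 min after adding 50 nM (final) substrate. Enzyme (10 nM) and compounds were first incubated 15 min at room temperature; enzyme-free buffer wells were negative controls.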
# PI5P4Ka inh: blocks human PI5P4K alpha kinase activity; hit rate 1.2% among 330,000; PI5P4Kalpha enzyme, ADP-Glo luminescence, 60 min; stronger effect = lower value; P48426; max response, %; active = max response of -50% or lower; inconclusive = between -30% and -50%; inactive = -30% or higher; also: value at the top dose of about 77 µM; % is scaled to controls: 0 for no effect and ±100 for the full control effect
#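 qHTS, 1536-well: enzyme/substrate mix, compound by pin tool, 5 microM ATP final; RT 60 min; ADP-Glo reagents 1 (45 min) then 2 (30 min); luminescence.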
# Pol eta inh: DNA polymerase eta (human) inhibition; Potency, µM (highest dose often 114 µM), without a hit: top-dose activity change, negative = inhibition, actives largely listed as inhibitors; Q9Y253; hit rate 1.2% among 390,000; recombinant Pol eta, fluorescent DNA replication assay; also: potency is read from the fitted curve at half-maximal effect; % is scaled to controls: 0 for no effect and ±100 for the full control effect
#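 Pol eta at 10 nM preincubated with compounds 15 min at room temperature; reaction started with fluorescent substrate (50 nM final) and read kinetically at 0 and 10 min.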
# Pol beta inh: inhibitors of human DNA polymerase beta; P06746; Pol beta primer extension/strand displacement, fluorescence kinetic; Potency, µM (top dose mostly 114 µM), for inactives: top-dose activity change, negative = inhibition, hits mostly inhibitors; AID 485314; hit rate 1.3% among 340,000; also: potency is read from the fitted curve at half-maximal effect; % is scaled to controls: 0 for no effect and ±100 for the full control effect
#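 Enzyme-only controls used 10 nM Pol beta; buffer lacking enzyme served as negative control. Compound preincubated 15 min, then 50 nM substrate added; 0 and 10 min reads at room temperature.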
# FEN1 inhibitor: blocks human flap endonuclease 1; P39748; Recombinant FEN1 flap cleavage, fluorescence, 15 min; Potency, µM (top dose mostly 114 µM), for inactives: at the highest dose activity change, negative = inhibition, hits mostly inhibitors; hit rate 0.35% among 390,000; AID 588795; also: potency is read from the fitted curve at half-maximal effect; % is scaled to controls: 0 for no effect and ±100 for the full control effect; nearly all actives have a fitted effect of over 65% in size
#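 With each library titrated from low to high concentration, compounds met 10 nM FEN1 for 15 min at room temperature before 50 nM substrate was added; readings at 0 and 15 min fed four-parameter Hill curve fits.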
# ADP-Glo counter: interferes with ADP-Glo detection without enzyme present; shares compounds with PI5P4Ka inh; ADP-Glo detection counter-screen, luciferase luminescence, no enzyme; Potency, µM (highest dose often 76.9 µM), for inactives: at the top dose activity change, negative = inhibition, most hits filed as inhibitors; 1,100 tested, under 10 active; AID 743285
# * = called active by the depositor; ? = inconclusive; · = not tested or not shown; [ ] = another dose, or the depositor's remark. Only some compounds are listed: those with a hit (about 2.8% of all), similar ones and a draw of the others. Unless noted, calls follow the shape of the dose curve; as a rule, active = well fitted curve in the direction sought with a large enough effect; inconclusive = small, poorly fitted or top-dose-only effect, or another doubt; inactive = no such curve, though single readings can be large; an effect the other way counts as inactive or inconclusive.
SMILES,Pol kappa inh,Pol iota inh,PI5P4Ka inh,Pol eta inh,Pol beta inh,FEN1 inhibitor,ADP-Glo counter
Cc1ccc(-c2csc(N3CCN(c4cc5c(cc4Cl)nc(-c4ccncc4)n5CCN4CCCCC4)CC3)n2)cc1,-12%,?,-64*,-5%,9%,-13%,5%
CC(C)NC(=O)N1c2ccccc2Sc2ccccc21,1%,184%,-60*,-19%,1%,5%,-1%
COc1cc(NC(=O)c2ccc3c(SCC(=O)O)c4c(nc3c2)CCCC4)cc(OC)c1OC,?,?,4,-7%,?,-26%,·
CCCCNC(=O)CCC(=O)NNc1nc2ccccc2c2nc(C)nn12,-2%,13%,1,-6%,47%,11%,·
O=C(Oc1cc2oc(=O)cc(-c3ccccc3)c2cc1Cl)C1CCCCC1,-13%,-7%,-88*,-18%,-1%,-13%,-8%
O=C(CC1C[C@H](C(=O)N2CCOCC2)[C@@]2(CCC3CCCC3)c3[nH]c4ccccc4c3CCN2C1=O)NCc1cccc(C(F)(F)F)c1 (stereo partly specified),0%,17%,-1,-12%,·,0%,·
O=C(O)c1ccc(COc2ccccc2/C=C2\NC(=O)N(Cc3ccc(F)cc3)C2=O)cc1,-21%,?,-6,?,?,?,·
O=c1cc(CSc2ccc(Cl)cc2)nc2nc[nH]n12,-12%,3%,-67*,6%,0%,-2%,-12%
CCOC(=O)C1=C(C)N=c2s/c(=C/c3ccccc3)c(=O)n2C1c1ccc(OC)c(OC)c1 (stereo unspecified),-4%,14%,-3,-14%,28%,-7%,·
COc1cccc(-c2ccnc3c(-c4ccc(F)cc4)c(C)nn23)c1,8%,31%,·,-12%,2%,-1%,·
COc1ccc(NC(=O)CSCc2cc(=O)n3cc(C)sc3n2)cc1,-6%,7%,5,0%,-13%,19%,·
Cc1ccc(Nc2nnc(SCC(=O)NCc3ccco3)s2)cc1,?,-21%,-52*,?,10µM*,-2%,5%
CN(/N=C/c1ccc(O)cc1O)c1nc(-c2ccccc2)cc(-c2ccccc2)n1,-2%,1%,-2,-16%,22%,-3%,·
Nc1sc2c(c1C(=O)c1ccccc1)CCCC2,-6%,16%,-51*,-8%,10%,-9%,-6%
COc1ccc(Nc2ccccc2C(=O)O)cc1,-18%,?,-64*,3%,-1%,5%,6%
N#Cc1c(/N=C/c2ccco2)sc2c1CCC2,-22%,10%,-10,-13%,-25%,-17%,·
O=C(NCc1cc([N+](=O)[O-])ccc1O)c1cccc(NS(=O)(=O)c2ccccc2)c1,1%,17%,-66*,-17%,3%,-3%,2%
COc1ccc2ccccc2c1C1CC(=O)N2CN(C3CCCCC3)CSC2=C1C#N (stereo unspecified),-44%,?,-56*,?,89µM*,?,-5%
Nc1nc(Nc2ccccc2)sc1C(=O)c1ccccc1,-16%,27%,-65*,-1%,3%,-20%,4%
COc1ccc(N2CC(C(=O)Nc3nc4ccc(S(C)(=O)=O)cc4s3)CC2=O)cc1 (stereo unspecified),-10%,?,-53*,?,?,0%,1%
CCOC(=O)CSc1nc2sc3c(c2c(=O)n1Cc1ccccc1)CCC(C(C)(C)C)C3 (stereo unspecified),2%,11%,·,-16%,2%,-4%,·
CCOC(=O)C1(CCOc2ccccc2)CCN(Cc2cccc3nonc23)CC1,-8%,-12%,1,-6%,0%,-2%,·
CC(NC(=O)CN1c2cccc3cccc(c23)S1(=O)=O)c1ccc(S(N)(=O)=O)cc1 (stereo unspecified),?,28µM*,-55*,20µM*,·,-14%,2%
COc1ccccc1NC(=O)CSc1sc2c(O)cc(=O)[nH]c2c1C#N,50µM*,2.8µM*,-66*,20µM*,0.56µM*,50µM*,-5%
COc1ccc(Cl)cc1NC(=O)CSc1nc2sccc2c(=O)[nH]1,-16%,3%,-53*,-29%,56µM*,-14%,2%
NC(=S)Nc1cccc(-c2n[nH]c(=S)o2)c1,-5%,-14%,-25,-3%,1%,-12%,·
Cc1ccccc1N1CCN(S(=O)(=O)CC23CCC(CC2NC(=O)C(N)CCS(C)(=O)=O)C3(C)C)CC1 (stereo unspecified),6%[60.1 µM],·,·,·,·,·,·
COc1ccc(NC(=O)C(=O)NCCC2CCCCN2S(=O)(=O)c2ccccc2)cc1 (stereo unspecified),-8%,25%,-11,0%,·,-9%,·
Cc1ccc(CNc2ncnc3ccc(-c4ccc(CO)o4)cc23)o1,·,·,·,·,·,·,5%

# Bioassay records (PubChem BioAssay)
